IDE cell inh – cellular human IDE inhibition; P14735; HEK cells, FAbetaB cleavage, fluorescence polarization; inhibition, % at 5.59 µM; 320,000 compounds, 0.41% hits;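 active = percent inhibition above the average of all tested compounds plus 3 SD, set per screening campaign, cut at about 16% in these data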;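 also: IDE supplied by intact live HEK cells; FP after avidin binding of uncleaved biotin substrate so inhibition keeps polarization high; 0% = DMSO wells and 100% = 60 µM reference IDE inhibitor Ii1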
TMEM16A act – activates or potentiates the mouse TMEM16A chloride channel; Q8BHY3; HEK293 TMEM16A/YFP-H148Q/I152L, iodide quench fluorescence; hits give low values; B-score at 10 µM; 340,000 compounds, 0.3% hits; AID 623877;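 active = fluorescence-ratio B-score plate-corrected deviation score at least 3 library SD below zero, with starting fluorescence score within 5 deviations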;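 also: channel opened by trigger with iodide after compound preincubation; score built on the fluorescence ratio of max minus min over baseline; more negative score means more quench and so TMEM16A activation or potentiation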
Target sequence (Q8BHY3 whole entry, looked up): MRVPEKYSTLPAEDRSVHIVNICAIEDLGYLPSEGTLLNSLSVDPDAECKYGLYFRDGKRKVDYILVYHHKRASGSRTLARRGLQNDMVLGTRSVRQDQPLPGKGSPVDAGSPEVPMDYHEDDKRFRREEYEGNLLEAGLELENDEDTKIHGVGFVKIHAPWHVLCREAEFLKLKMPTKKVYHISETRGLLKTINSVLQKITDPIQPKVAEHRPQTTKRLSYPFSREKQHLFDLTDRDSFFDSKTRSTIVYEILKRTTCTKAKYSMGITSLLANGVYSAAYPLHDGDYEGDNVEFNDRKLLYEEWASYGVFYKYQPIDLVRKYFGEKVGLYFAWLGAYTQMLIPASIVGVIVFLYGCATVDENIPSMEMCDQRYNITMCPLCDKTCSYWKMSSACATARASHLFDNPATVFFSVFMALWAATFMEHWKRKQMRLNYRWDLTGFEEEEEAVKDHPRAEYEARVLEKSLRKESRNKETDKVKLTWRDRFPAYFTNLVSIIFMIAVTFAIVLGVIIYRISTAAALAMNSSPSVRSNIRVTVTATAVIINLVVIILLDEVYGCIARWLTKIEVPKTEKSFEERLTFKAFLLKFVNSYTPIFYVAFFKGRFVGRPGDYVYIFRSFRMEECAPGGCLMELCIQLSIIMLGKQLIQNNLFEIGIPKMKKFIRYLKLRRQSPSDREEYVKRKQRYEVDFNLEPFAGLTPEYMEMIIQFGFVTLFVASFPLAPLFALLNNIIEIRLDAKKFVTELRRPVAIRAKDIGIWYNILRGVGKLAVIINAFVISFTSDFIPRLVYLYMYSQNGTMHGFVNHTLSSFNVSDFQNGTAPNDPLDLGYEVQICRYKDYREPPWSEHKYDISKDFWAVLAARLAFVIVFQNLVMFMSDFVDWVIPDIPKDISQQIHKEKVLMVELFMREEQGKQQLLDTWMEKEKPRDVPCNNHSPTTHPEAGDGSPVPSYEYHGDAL
IDE act – boosts human insulin-degrading enzyme activity in HEK cells; 340,000 compounds, 0.073% hits; activation, % at 5.96 µM; FAbeta-B cleavage, fluorescence polarization; 0% vehicle, 100% cell-free pure enzyme wells; P14735;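 active = activation above the mean of all tested compounds plus 3 SD, set per screening campaign, cut at about 17% in these data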
CHT block – inhibits the human high affinity choline transporter | 310,000 compounds, 0.86% hits | Q9GZV3 | B-score at 10 µM | CHT-expressing cells, membrane potential dye, choline response; hits give low values;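 active = B-score over 3 SD under the library average, and starting fluorescence ratio not unusually high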;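 also: choline stimulus applied at its EC90 after an EC20 pre-addition; B-score computed on integrated fluorescence ratio after choline addition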
CHT PAM – allosterically activates the human high affinity choline transporter; CHT-expressing cells, membrane potential dye, choline EC20; hits give high values; LV-AA mutant CHT in HEK293 cells; 310,000 compounds, 0.49% hits; Q9GZV3; B-score at 10 µM; AID 488977;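 active = initial fluorescence not abnormally high and integrated response B-score, plate-corrected, over 3 SD above library mean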
ANO1 block – blocks the mouse calcium-activated chloride channel TMEM16A; Q8BHY3; 310,000 compounds, 1.2% hits; normalized B-score (activity score, 25-100; higher = stronger inhibition) at 10 µM; HEK293 TMEM16A/YFP iodide influx fluorescence, ionomycin;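 active = ratio plate-corrected score three or more library SD toward inhibition, starting fluorescence score within five deviations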;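 also: score derived from kinetic fluorescence span divided by baseline fluorescence per well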
TMEM16A reconf – re-confirmation of mouse TMEM16A chloride channel inhibitors; inhibition, % at 10 µM; AID 652189; HEK293 TMEM16A/YFP-H148Q, iodide quench fluorescence; ionomycin added to raise cell calcium; 2,300 compounds, 39% hits; shares compounds with ANO1 block;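 active = mean duplicate percent inhibition, scaled so buffer wells are 0 and the reference blocker 100, over three buffer SD above buffer mean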
HEK293 Ca mobil – calcium mobilization counter-screen hit for TMEM16A inhibitor series; shares compounds with ANO1 block; TMEM16A/YFP HEK293, Fluo4 calcium mobilization; calcium response (% of ionomycin), % at 10 µM; 2,300 compounds, 2% hits; AID 652231;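 active = duplicate-averaged calcium signal over 20% of the ionomycin maximum, relative to buffer baseline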;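 also: each well's signal is peak minus trough fluorescence divided by its pre-addition baseline; 0% = buffer wells and 100% = ionomycin wells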
YFP-HEK293 quench – acts in parental YFP-HEK293 cells lacking TMEM16A, counter-screen; shares compounds with ANO1 block; iodide YFP quench, ionomycin; YFP ratio F(max-min)/F0 at 10 µM; 2,300 tested, under 10 active; AID 652233;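 active = yellow fluorescent protein signal ratio exceeding the buffer control mean by over 5 SD of those controls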;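 also: ratio is mean of duplicate wells from kinetic YFP trace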
ClC-1 rat inh – rat ClC-1 inhibition, TMEM16A specificity screen; shares compounds with ANO1 block; CHO ClC-1-YFP, iodide influx fluorescence quench; iodide control reads 0, buffer control 100; ratio percent, % at 10 µM; 2,300 tested, under 10 active; AID 652236;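 active = duplicate-mean ratio percent above the mean of iodide-only control wells, which defines zero, plus 5 of their SD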;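 also: higher percent means stronger block of ClC-1 iodide influx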
Starred values were filed as active, the others as inactive; i = inactive; . = not tested or not shown. Hits are enriched below; roughly 2.7% of the tested compounds scored in any of these assays.

SMILES	IDE cell inh	TMEM16A act	IDE act	CHT block	CHT PAM	ANO1 block	TMEM16A reconf	HEK293 Ca mobil	YFP-HEK293 quench	ClC-1 rat inh
Cc1ccc(NC(=O)CNc2cccc(S(=O)(=O)N3CCCC3)c2)cc1F	6	i	-1	i	i	25*	22%*	i	-0.88	-10
CN(CC(=O)Nc1cccc(S(=O)(=O)N2CCCC2)c1)CC(=O)Nc1ccc(Cl)c(C(F)(F)F)c1	4	i	0	i	i	25*	i	i	-1.2	-2
CCOc1ccc(NC(=O)C2CC(=O)N3CCCN=C3S2)cc1 (centres undefined)	-1	i	3	i	i	i	.	.	.	.
CCN(CC)S(=O)(=O)c1cccc(C(=O)Nc2nc3cc4c(cc3s2)OCCO4)c1	10	i	-10	i	i	100*	20%*	i	-0.5	-5
COc1ccc(-n2c(=O)cc(N3CCN(c4ccccc4F)CC3)[nH]c2=O)cc1	-2	i	0	i	i	25*	i	i	-1	-6
Cc1c(Cc2ccc3c(c2)OCO3)sc(NC(=O)c2ccccc2)c1C(N)=O	9	i	4	i	i	i	i	i	-1.1	0
COc1ccc(NC(=O)CN(C)CC(=O)Nc2ccc3c(c2)CCC3)cc1	3	i	-2	i	i	i	.	.	.	.
CSCC[C@H](NC(=O)OC(C)(C)C)C(=O)N1CCC(C(=O)NCC(=O)Nc2ccc(C)cc2)CC1	-9	i	1	i	i	i	i	i	-0.93	-16
Cc1nc(N)sc1-c1csc(Nc2ccc(Cl)cn2)n1	-3	i	-6	i	i	25*	26%*	i	-0.95	-2
O=C(Nc1cccc(S(=O)(=O)N2CCCCC2)c1)c1ccc(OCC2CCCO2)cc1 (centres undefined)	1	i	1	i	i	25*	i	i	-1	-14
CCCCNC(=S)Nc1ccc(C(F)(F)F)cc1	10	i	4	i	i	100*	40%*	i	-0.9	-22
CCCn1c(N)c(C(=O)CSc2nc(C3CC3)n(-c3ccccc3)n2)c(=O)[nH]c1=O	5	i	4	.	.	.	.	.	.	.
N#Cc1nc(COc2cccc(Cl)c2)oc1NCc1ccco1	2	i	0	i	i	i	i	i	-1.3	-6
Cc1ccc(-c2nn3c(C)nnc3s2)cc1N	1	i	-5	i	i	100*	i	i	-1.2	-10
COc1ccc(Br)cc1/C(C)=N/NC1=NCCN1	2	i	2	i	i	100*	20%*	i	-0.86	-10
Cc1ccc(S(=O)(=O)N2[C@@H](c3ccc(Br)cc3)C(C(=O)O)=CC[C@H]2c2ccc(Cl)cc2)cc1	9	.	0	.	.	.	.	.	.	.
CCCCn1c(SCC(=O)c2ccc(O)c(O)c2)nc2ccsc2c1=O	-3	i	2	i	i	100*	49%*	i	-1	-18
CCN(CCCNC(=O)c1c(C)cc(=O)oc1C)c1ccccc1	-1	i	-1	i	i	25*	i	i	-1.2	-10
CC(C)c1ccc(/C=C/C(=O)Nc2ccc(CN3CCOCC3)cc2)cc1	13	i	.	i	i	100*	26%*	i	-1.1	6
Cc1cc(-c2ccccc2)cc(=O)[nH]1	.	i	3	.	.	.	.	.	.	.
COc1ccc(OC)c(S(=O)(=O)NCC(=O)NC2CCCc3ccccc32)c1 (centres undefined)	.	i	3	.	.	.	.	.	.	.
COc1cccc(CN2CC(C(=O)NCCN3CCOCC3)CCC2=O)c1 (centres undefined)	-1	i	1	i	i	i	.	.	.	.
CC(C)C(NC(=O)c1c(F)cccc1F)C(=O)N1CCN(S(=O)(=O)/C=C/c2ccccc2)CC1 (centres undefined)	3	i	-6	.	.	.	.	.	.	.
Cc1nc(C)c(-c2csc(Nc3ccccn3)n2)s1	2	i	-2	i	i	25*	28%*	i	-1.1	-6
Cc1ccc(S(=O)(=O)N(C)C)cc1NC(=O)COC(=O)COc1ccc2c(c1)CCC2	5	i	-2	i	i	i	.	.	.	.
SMILES	IDE cell inh	TMEM16A act	IDE act	CHT block	CHT PAM	ANO1 block	TMEM16A reconf	HEK293 Ca mobil	YFP-HEK293 quench	ClC-1 rat inh
Cc1ccc(NC(=O)c2sc3ncn(CC(=O)N4CCOCC4)c(=O)c3c2C)c(Br)c1	3	i	1	i	i	i	.	.	.	.
CCN(C(=O)COC(=O)c1ncc(Cl)c(Cl)c1Cl)c1c(N)n(Cc2ccccc2)c(=O)[nH]c1=O	.	i	3	.	.	.	.	.	.	.
CCCCOC(=O)c1ccc(NC(C)=O)cc1	0	i	-2	i	i	i	.	.	.	.
CN(CC(=O)Nc1ccccc1Br)C(=O)c1ccccc1OCc1ccccc1Cl	.	i	5	.	.	.	.	.	.	.
COc1cc(-c2nc(S(=O)(=O)c3ccccc3)c(N3CCOCC3)o2)cc(OC)c1OC	-5	i	2	i	i	100*	i	i	-1	-7
C/C(=N\NC(=O)C1(C)CC1(Br)Br)c1cccc(NC(=O)c2ccc(C)o2)c1 (centres undefined)	-1	i	-4	i	i	25*	i	i	-1.1	-6
Cc1cccc(NC(=O)c2ccc(CN3CCN(Cc4ccccc4)CC3)cc2)c1	-1	i	-5	i	i	25*	i	i	-0.87	-12
CCOC(=O)[C@H]1[C@H]2COc3ccc(OC)cc3[C@@H]2N2C(=O)CN(CCc3c[nH]c4ccccc34)C(=O)[C@@]12C	4	i	1	.	.	.	.	.	.	.
COc1cc2nc(N3CCNCC3)nc(N)c2cc1OC	2	i	1	-8.3*	i	100*	i	i	-0.73	-4
CCN(CC)C(=O)c1sc2nc(-c3cccs3)cc(-c3cccs3)c2c1N	1	i	2	i	i	i	i	i	-0.6	24
Cc1ccc(S(=O)(=O)N2CCN(c3ncnc4sccc34)CC2)cc1	-2	i	2	i	i	25*	17%*	i	-1.2	-13
Cc1cccc(S(=O)(=O)Nc2nc3ccccc3nc2Nc2ccc3c(c2)OCO3)c1	1	i	3	i	i	25*	20%*	i	-1	-16
